The values that follow come from PubChem BioAssay (NCATS).

Active and inactive are the calls of the source. Calls come from the whole dose curve.

This assay can be described thus: Cell Proliferation Assay Versus the ED40515 IL2 Independent ATL cell lines (AID 1053194). The note with it: ED40515 IL2-independent ATL cells. From the text:
Adult T-cell leukemia (ATL) develops in individuals infected with human T-cell lymphotropic virus-1 (HTLV-1). Clinically, ATL is subclassified into four subtypes: smoldering, chronic, lymphomatous, and acute. Two autocrine loops (IL-2/IL-2Ralpha and IL-15/IL-15Ralpha) and one paracrine stimulation loop that involves IL-9 expression by ATL cells and IL-9Ralpha expression on monocytes are required to maintain viability and proliferation in the smoldering and chronic forms of the disease. These assays examined the differential response profiles for the MIPE library of approved and investigational drugs versus an IL2 dependent and independent matched ATL cell line, with the current submission examining the differential response profiles for drugs on an IL2 independent matched ATL cell line
Plate log growing ED40515 -IL2 cells: 1000cells/ well in 5uL phenol red free RPMI +5% FBS +1x p/s, Glutamine using 1536 well white griener tissue culture plates and multidrop cassette acoustic dispensing Columns 1 and 3 DMSO Columns 2 and 4, 9.2 uM Bortezomib Incubate 48 hours for celltiter glo 37C with 5%CO2 and 95% humidity with low evaporation lids Dispense 3 uL per well of cell titer glo with multidrop Incubate for 15 minutes at RT Read on VL/2 using Luminesence Wheel (Filter A)
`CCCCCCCc1ccc(CCc2cccc(O)c2C(=O)O)cc1`: the Potency was 16.6 µM (active).

For `O=C(NOC[C@H](O)CO)c1ccc(F)c(F)c1Nc1ccc(I)cc1F`, the Potency was 33.2 µM (active).

In the case of `CC(C)(C)OC(=O)CN(Cc1ccc(Cl)cc1)Cc1ccc([N+](=O)[O-])s1`, the Potency was 29.6 µM (active).

Regarding `Cc1cc2c(F)c(Oc3ncnn4cc(OC[C@@H](C)O)c(C)c34)ccc2[nH]1`, the Potency was 1.05 µM (active).

In the case of `COc1ccc2nc(S(=O)Cc3ncc(C)c(OC)c3C)[nH]c2c1` (stereo not given), the Potency was 1.05 µM (active).

As for `CCCn1c(=O)c2[nH]c(C34CC5CC3C[C@@H](C5)C4)nc2n(CCC)c1=O`, the Potency is 18.7 µM (active).

As to `Cc1cc([C@@H](C)Nc2ccccc2C(=O)O)c2nc(N3CCOCC3)cc(=O)n2c1`, the Potency was 20.9 µM (active).

Turning to `c1ccc(-c2nn3c(c2-c2ccnc4cc(OCCN5CCOCC5)ccc24)CCC3)nc1`, the Potency was 26.4 µM (active).

In the case of `S=C(NCc1ccc2c(c1)OCO2)N1CCN(c2ncnc3c2oc2ccccc23)CC1`, the Potency is 3.32 µM (active).

Consider `N#CC[C@H](C1CCCC1)n1cc(-c2ncnc3[nH]ccc23)cn1`, for which the Potency is 20.9 µM (active).

As for `NC(=O)c1ccc(I)c([N+](=O)[O-])c1`, the Potency was 16.6 µM (active).

With `CS(=O)(=O)c1cccc(CNc2nc(Nc3ccc4c(c3)CCC(=O)N4)ncc2C(F)(F)F)c1`, the Potency was 4.69 µM (active).

For `Nc1nccc(-c2ccc3noc(-c4ccc(Cl)cc4)c3c2)n1`, the Potency is 18.7 µM (active).

`OC[C@H](Cc1ccccc1)Nc1nc(Oc2ccc3c(c2)CCC3)nc2c1ncn2Cc1ccc(-c2ccccc2)cc1`: the Potency was 4.69 µM (active).

With `COc1cc(Oc2ccnc3cc(OC)c(OC)cc23)ccc1NC(=O)NC(C)c1nccs1` (stereo not given), the Potency was 9.35 µM (active).

Turning to `O=C1CCCC2=C1C(c1[nH]ncc1Cl)N=C(Nc1nc3ccccc3o1)N2` (stereo not given), the Potency is 16.6 µM (active).

With `C[C@@H]1CN(Cc2ccc(F)cc2)[C@@H](C)CN1C(=O)c1cc2c(C(=O)C(=O)N(C)C)cn(C)c2cc1Cl`, the Potency was 37.2 µM (active).

With `C/C(=C\C(=O)Nc1ccccc1C(=O)O)c1ccc2ccccc2c1`, the Potency was 8.33 µM (active).

Regarding `OCCC#Cc1nc(-c2ccc(F)cc2)c(-c2ccncc2)n1CCCc1ccccc1`, the Potency was 23.5 µM (active).

Turning to `CCOc1cc(N2CCC(O)CC2)ccc1Nc1ncc2c(n1)N(C)c1ccccc1C(=O)N2C`, the Potency was 5.26 µM (active).

`O=C(Nc1nc2ccccc2n1CCN1CCOCC1)c1cccc([N+](=O)[O-])c1`: the Potency is 18.7 µM (active).

With `COc1cc(F)c(F)c(Nc2ccc(I)cc2F)c1NS(=O)(=O)C1(C[C@H](O)CO)CC1`, the Potency is 26.4 µM (active).

Consider `O=c1ncn2nc(Sc3ccc(F)cc3F)ccc2c1-c1c(Cl)cccc1Cl`, for which the Potency is 26.4 µM (active).

For `Clc1ccc(Nc2nnc(Cc3ccncc3)c3ccccc23)cc1`, the Potency was 33.2 µM (active).

`CCn1c(-c2nonc2N)nc2c(C#CC(C)(C)O)ncc(OC[C@H]3CCCNC3)c21`: the Potency is 33.2 µM (active).

As for `CCOc1cc(C=C2C(=O)N(c3ccccc3)N=C2C)cc(Cl)c1OCC(=O)OC`, the Potency is 29.6 µM (active).

Turning to `CC(C)OC(=O)C1=CN(C(=O)c2ccc(F)c(F)c2)CC(C)(C)c2c1[nH]c1ccccc21`, the Potency was 11.8 µM (active).

Take `Oc1cccc(-c2nc(N3CCOCC3)c3oc4ncccc4c3n2)c1`: the Potency is 1.32 µM (active).

With `COc1nc(-c2ccc3c(c2)OCO3)n(-c2ccc(NC(=O)CSc3ccccc3)cc2)n1`, the Potency is 23.5 µM (active).

As to `COc1ccc(-c2ccc3c(N4CCOC[C@H]4C)nc(N4CCOC[C@H]4C)nc3n2)cc1CO`, the Potency is 0.0083 µM (active).

For the compound `CCc1cc(Nc2nccc(-c3c(-c4ccc(OC)c(C(=O)Nc5c(F)cccc5F)c4)nc4ccccn34)n2)c(OC)cc1N1CCC(N2CCN(S(C)(=O)=O)CC2)CC1`, the Potency is 4.69 µM (active).

As to `CCc1ccc(CCOc2ccc(CC3SC(=O)NC3=O)cc2)nc1` (stereo not given), the Potency is 23.5 µM (active).

As for `CCOc1cc(C(=O)Nc2ccc(Cl)c(-c3nc4ccccc4[nH]3)c2)cc(OCC)c1OCC`, the Potency is 18.7 µM (active).

For `CC1(C)SCCN(S(=O)(=O)c2ccc(OCC#CCO)cc2)[C@@H]1C(=O)NO`, the Potency is 37.2 µM (active).

On to `Cc1cnc(Nc2ccc(OCCN3CCCC3)cc2)nc1Nc1cccc(S(=O)(=O)NC(C)(C)C)c1`, for which the Potency is 33.2 µM (active).

For `Cc1csc(NC(=O)c2sc3nc4c(c(C(F)(F)F)c3c2N)CCC4)n1`, the Potency was 26.4 µM (active).

Take `CC(=O)NC(C)c1ccc(Oc2ccc(OC(C)C)cc2)cc1` (stereo not given): the Potency was 10.5 µM (active).

For the compound `O=S(=O)(N=Cc1c(O)ccc2ccccc12)c1cccs1`, the Potency is 26.4 µM (active).

Take `COc1ccccc1[C@H](c1cccc2ccccc12)[C@@](C)(C#N)C(=O)N1CCC(c2cccc(C(F)(F)F)c2)CC1`: the Potency is 7.43 µM (active).

As for `COc1ccc(-c2c(-c3ccc(O)cc3O)n[nH]c2C)cc1`, the Potency was 23.5 µM (active).
